Source: PubChem BioAssay
The full list was thinned out, with hits kept by preference.
ST2 inh: IL1RL1 inhibition | inhibition, % for hits at 17 µM | AlphaLISA ST2-Fc/biotin-IL-33 interaction, 1 h | actives 2.3% (n = 78,000); in the data active means inhibition above about 30%
Target sequence (Q01638 whole entry, looked up): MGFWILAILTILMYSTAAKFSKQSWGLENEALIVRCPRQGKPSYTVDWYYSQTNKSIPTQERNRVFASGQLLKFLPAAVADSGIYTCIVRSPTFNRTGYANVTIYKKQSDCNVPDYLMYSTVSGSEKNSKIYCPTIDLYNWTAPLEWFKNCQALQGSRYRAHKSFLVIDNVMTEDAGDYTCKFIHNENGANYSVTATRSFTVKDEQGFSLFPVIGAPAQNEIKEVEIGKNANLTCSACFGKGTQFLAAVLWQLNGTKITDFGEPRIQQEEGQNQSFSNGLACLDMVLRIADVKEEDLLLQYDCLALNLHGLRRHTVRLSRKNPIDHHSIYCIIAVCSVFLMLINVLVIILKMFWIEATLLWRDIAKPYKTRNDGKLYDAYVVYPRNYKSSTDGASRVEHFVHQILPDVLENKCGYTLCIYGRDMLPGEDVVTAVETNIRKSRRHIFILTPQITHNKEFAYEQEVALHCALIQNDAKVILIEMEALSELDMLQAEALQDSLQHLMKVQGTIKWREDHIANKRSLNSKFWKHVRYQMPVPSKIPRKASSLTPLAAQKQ
Numbers without * were called inactive; i = inactive.

SMILES | ST2 inh
COc1ccc(CN2CCN(C3CSCCSC3)CC2CCO)c(F)c1 (configuration not stated) | i
COc1ccc(N(C(=O)C2CCCC2)C2C=CS(=O)(=O)C2)c(OC)c1 (configuration not stated) | i
Cc1ccc(S(=O)(=O)Nc2ccc(NC(=O)c3ccc(F)cc3)cc2)cc1 | i
CC(=O)C1=C(c2ccccc2)C(=O)c2ccccc2C1=O | 48.0%*
CCOC(=O)c1c(NC(C)=O)sc2c1CCN(Cc1ccccc1)C2 | i
COc1ccc(F)c(-c2cncc(C(=O)N3CCOCC3)n2)c1 | i
COc1ccccc1C(=O)Oc1ccc2c(=O)c(-c3ccccc3Cl)coc2c1 | i
CCOC(CCNC(=O)c1cc2cc3ccc(OC)cc3nc2s1)OCC | i
O=C1Nc2ccc(Br)cc2C(=O)N2CCN(C(=O)c3ccccc3)C[C@H]12 | i
Cc1ccc(-c2nnc(NCc3ccco3)c3ccccc23)cc1 | i
Cc1cc(Sc2nnnn2-c2ccccc2)nc2ccccc12 | i
COc1ccc(CNC(=O)c2cc3cc4ccc(OC)cc4nc3s2)cc1 | 38.0%*
COc1cccc(NC(=O)N2CCN3C(=O)[C@H](CC4CCCCC4)NC(=O)[C@H]3C2)c1 | i
NC(=O)c1cncc(N2CCN(Cc3ccc(-n4ccnc4)cc3)CC2)n1 | i
O=C(NCc1ccccc1)C(O)c1ccccc1 (configuration not stated) | i
CC(=O)Nc1sc2c(c1C#N)CCCC2 | i
Cc1ccc(NS(=O)(=O)c2cccnc2)cc1Cl | i
COCCn1cc(C(=O)NCCC(C)C)c2c3ccccc3n(C)c2c1=O | i
C=CCn1c(=O)[nH]c2cc(C(=O)NCCSCc3ccccc3)ccc2c1=O | i
NC(=O)NCCC(=O)N1CCOC(Cc2cccc(F)c2)C1 (configuration not stated) | i
Cc1ccc(-n2ncc3c([N+](=O)[O-])cc([N+](=O)[O-])cc32)cc1 | 62.0%*
COc1cc2ccccc2cc1C(=O)Nc1nc(-c2cc3ccccc3oc2=O)cs1 | i
CCc1cccc(-n2c(-c3ccco3)nc3c(cnn3-c3ccc(F)cc3)c2=O)c1 | i
Cc1ccc(-c2ccc(C(=O)NCCCc3nn[nH]n3)cc2)o1 | i
CC(C)CNC(=O)c1cc(-c2ccc(Cl)c(Cl)c2)on1 | i
SMILES | ST2 inh
OC(CN1CCOCC1)c1ccc(-c2cccc3ccnn23)cc1 (configuration not stated) | i
COCc1nc(NCc2cc(CC(C)C)no2)c2cnn(C)c2n1 | i
COc1ccc(CN[C@H]2C[C@H]3C(=O)NC[C@@H](CCC(=O)N4CCN(c5ccccc5)CC4)N3C2)cc1 | 57.0%*
Cc1cccc(NC(c2cccc(Cl)c2)c2ccc3cccnc3c2O)n1 (configuration not stated) | 34.0%*
COc1ccc(C2C3C(=O)NC(=O)C3ON2c2ccc(Cl)cc2)cc1 (configuration not stated) | 31.0%*
O=C(CSc1nnc(Cc2cc(=O)[nH]c(=O)[nH]2)n1-c1ccccc1)Nc1ccc(Cl)cc1 | i
Nc1nccc(-c2ccc(F)cc2Cl)n1 | i
Cc1ccc(N=C2C(=O)N(CN3CCOCC3)c3ccccc32)cc1 | i
OCCCn1cnc(-c2ccccc2)c1-c1ccc(Cl)s1 | i
Cc1ccc(C)c(CN2C(=O)CSc3ccc(C(=O)NC(C)C)cc32)c1 | i
Cc1nc2ccccn2c1C(=O)N1CCOC(CCCc2ccccc2)C1 (configuration not stated) | i
COc1ccc(Br)cc1/C=C1/SC(=N)N(c2ccc3c(c2)OCO3)C1=O | 40.0%*
CCC1(CC)OC(c2cccn2-c2ccc([N+](=O)[O-])cc2)Nc2ccccc21 (configuration not stated) | 54.0%*
O=C(O)c1ccc(S(=O)(=O)c2ccccc2)cc1 | i
Cc1c(C(=O)N2C[C@@H]3[C@H](C2)[C@H]2CC[C@@H]3O2)sc2ccccc12 | i
O=C(COc1ccccc1[N+](=O)[O-])Nc1ccc(I)cc1Cl | i
COc1ccccc1N1CCN(C(=O)c2cccn3c(=O)c4cc5ccccc5cc4nc23)CC1 | i
CC1=NN(c2ccc(Cl)c(Cl)c2)C(=O)/C1=C/c1cccs1 | 54.0%*
CC(=O)Nc1ncc(CN2CCC(c3ccccc3)CC2)s1 | i
O=C(O)c1ccc(O)c(C=Nc2cccc(-c3nc4ccccc4o3)c2)c1 | i
C=C(C)Cn1c(NCc2ccccc2)nc2c1c(=O)[nH]c(=O)n2C | i
CCOC(=O)c1sc(=Nc2ccc(C)cc2)n(CCN2CCOCC2)c1C | i
COCCNC(=S)N[C@H]1C[C@H]2C(=O)NC[C@@H](CCC(=O)N3CCN(c4ccccn4)CC3)N2C1 | i
CCOc1ccc2nc(NC(=O)C3CCCCC3)sc2c1 | i
Cc1ccc(Nc2cc(C)nc(Nc3ccc(NC(=O)c4ccc(C(C)(C)C)cc4)cc3)n2)cc1 | i
SMILES | ST2 inh
CN(C)CCCN1CC(=O)N(C)c2ccccc2C1=O | i
O=C(NCC1CCCO1)c1ccc(NC(=O)c2cccs2)cc1 (configuration not stated) | i
COc1ccc(N=c2oc3ccccc3cc2C(=O)Nc2ccc(C)cc2)cc1 | i
COc1ccccc1N=c1oc2ccccc2cc1C(=O)Nc1ccccc1 | 41.0%*
Cc1ccc(N=Cc2c(Nc3ccccc3)nc3c(C)cccn3c2=O)cc1 | i
CCCCC1(C)OC(=O)C(=Cc2ccc(OC)c(I)c2)C(=O)O1 (configuration not stated) | i
CC(=O)Nc1ccc(CN2C[C@H](O)C[C@H]2c2nc(CS(=O)(=O)c3ccc(F)cc3)no2)cc1 | 74.0%*
COc1ccc(OC)c(-c2ncnn2-c2sc3c(c2C#N)CCCCC3)c1 | 34.0%*
COc1ccc(CC(=O)Nc2ccc(Nc3nc(C)cc(Nc4ccc(OC)cc4)n3)cc2)cc1 | 33.0%*
CC(NS(C)(=O)=O)C(c1cccs1)N1CCOCC1 (configuration not stated) | i
CCOc1ccc(S(=O)(=O)N(C)Cc2ccccc2)c2cccnc12 | i
CC1(C)CC(=O)N(CC(=O)NCCC2=CCCCC2)c2ccccc2S1 | i
Cc1cccn2c(=O)c3cc(C(=O)NCc4cccnc4)c(=N)n(CCCn4ccnc4)c3nc12 | i
Cc1cc(C(=O)N(CC2CCN(C3Cc4ccccc4C3)CC2)CC2CCCO2)c(C)o1 (configuration not stated) | i
Nc1ccc(Oc2ccc(-c3nc(N)nc(N)n3)cc2)cc1 | i
Cc1ccc(N=Cc2ccc(N(C)C)c([N+](=O)[O-])c2)cc1 | i
O[C@@H]1C[C@@H](c2nc(-c3ccc4c(c3)OCO4)no2)N(Cc2ccc(Cl)cc2)C1 | i
CCOC(=O)c1ccc(-c2ccc(/C=C/c3[nH]c(=O)[nH]c(=O)c3[N+](=O)[O-])o2)cc1 | i
C=CCNC1(C)CCS(=O)(=O)C1 (configuration not stated) | i
O=C(N[C@H]1C[C@H]2C(=O)NC[C@@H](CCC(=O)N3CCN(c4ccccn4)CC3)N2C1)c1cccs1 | 33.0%*
Cc1ccc(-c2nnc(-c3nc(NCCC(C)C)c4ccccc4n3)o2)cc1 | i
Cc1cc(NC(=O)c2ccc3c(c2)OCO3)nc2c1c(=O)oc1ccccc12 | i
